Measurements taken from PubChem BioAssay AID1159580 (chemical genetic matrix, 2015).
Where “and” joins values, the source holds several entries; their conditions need not be identical. Identical values can stand only once. About 2,000 (36%) of roughly 5,500 compounds were called active. About 18% were inconclusive and are not listed. No stated cut-off is given here; in the data, active means normalized growth mostly below about 0.91 (no sharp cut-off); inconclusive means no clear call, values can overlap the other calls; inactive means mostly above about 0.92. This is one part of the list.

Test: chemical genetic growth profiling, strain panel (AID 1159580);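 further: tested at 20 µM; growth read once vehicle control cultures reached saturation at 30 °C; 1 = growth at the plate median or of vehicle wells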
Settings: S. cerevisiae deletion strains, growth OD

Measured: normalized growth

N#C/C(=C\c1cccc(O)c1)C(=O)O
inactive: locus YAL013W, strain DEP1, stronger effect = lower value 0.996 | locus YAL021C, strain ccr4, stronger effect = lower value 0.978 | locus YAL026C, strain drs2, stronger effect = lower value 0.985 | locus YAL030W, strain snc1, stronger effect = lower value 0.977 | locus YBL061C, strain skt5, stronger effect = lower value 0.976 | locus YBR009C, strain hhf1, stronger effect = lower value 1.03 | locus YBR021W, strain FUR4, stronger effect = lower value 1.02 | locus YBR023C, strain chs3, stronger effect = lower value 0.979 | locus YBR171W, strain sec66, stronger effect = lower value 0.995 | locus YBR229C, strain ROT2, stronger effect = lower value 0.961 | locus YBR231C, strain swc5, stronger effect = lower value 1.01 | locus YBR279W, strain paf1, stronger effect = lower value 0.987 | locus YCL016C, strain dcc1, stronger effect = lower value 0.966 | locus YCL029C, strain bik1, stronger effect = lower value 0.997 | locus YCL061C, strain MRC1, stronger effect = lower value 0.985 | locus YCL069W, strain vba3, stronger effect = lower value 1 | locus YCR088W, strain abp1, stronger effect = lower value 0.989 | locus YDL005C, strain med2, stronger effect = lower value 0.999 | locus YDL035C, strain GPR1, stronger effect = lower value 0.994 | locus YDL040C, strain nat1, stronger effect = lower value 0.99 | locus YDL074C, strain BRE1, stronger effect = lower value 0.981 | locus YDL101C, strain DUN1, stronger effect = lower value 0.974 | locus YDL134C, strain PPH21, stronger effect = lower value 0.992 | locus YDL185W, strain tfp1, stronger effect = lower value 0.98 | locus YDL192W, strain arf1, stronger effect = lower value 0.994 | locus YDR001C, strain nth1, stronger effect = lower value 0.988 | locus YDR069C, strain doa4, stronger effect = lower value 0.985 | locus YDR101C, strain arx1, stronger effect = lower value 1.01 | locus YDR137W, strain rgp1, stronger effect = lower value 0.977 | locus YDR150W, strain NUM1, stronger effect = lower value 0.974 | locus YDR159W, strain sac3, stronger effect = lower value 0.987 | locus YDR162C, strain NBP2, stronger effect = lower value 0.921 | locus YDR195W, strain ref2 1 | locus YDR297W, strain sur2, stronger effect = lower value 0.984 | locus YDR318W, strain mcm21, stronger effect = lower value 1.03 | locus YDR334W, strain swr1, stronger effect = lower value 0.981 | locus YDR335W, strain msn5, stronger effect = lower value 0.982 | locus YDR388W, stronger effect = lower value 0.999 | locus YDR392W, strain spt3, stronger effect = lower value 0.933 | locus YDR502C, strain sam2, stronger effect = lower value 0.997 | locus YEL003W, strain gim4, stronger effect = lower value 0.997 | locus YEL037C, strain rad23, stronger effect = lower value 0.997 | locus YEL061C, strain CIN8 (second series), stronger effect = lower value 0.989 | locus YEL061C, strain CIN8, stronger effect = lower value 0.985 | locus YER015W, strain faa2, stronger effect = lower value 0.975 | locus YER016W, strain bim1, stronger effect = lower value 0.949 | locus YER110C, stronger effect = lower value 0.942 | locus YER111C, strain swi4, stronger effect = lower value 0.971 | locus YER155C, strain BEM2 (second series), stronger effect = lower value 1.04 | locus YER155C, strain BEM2, stronger effect = lower value 0.986 | locus YER167W, strain BCK2, stronger effect = lower value 1.05 | locus YFR010W, strain ubp6, stronger effect = lower value 1.01 | locus YGL078C, strain dbp3, stronger effect = lower value 0.976 | locus YGL086W, strain mad1, stronger effect = lower value 1.03 | locus YGL167C, strain pmr1, stronger effect = lower value 0.99 | locus YGL173C, strain kem1, stronger effect = lower value 1.01 | locus YGL227W, strain vid30, stronger effect = lower value 0.985 | locus YGL240W, strain doc1, stronger effect = lower value 0.986 | locus YGL248W, strain PDE1, stronger effect = lower value 0.984 | locus YGL253W, strain hxk2, stronger effect = lower value 0.975 | locus YGR078C, strain PAC10, stronger effect = lower value 0.996 | locus YGR135W, strain pre9, stronger effect = lower value 0.993 | locus YGR229C, strain SMI1, stronger effect = lower value 1.02 | locus YGR252W, strain gcn5, stronger effect = lower value 1.07 | locus YHR013C, strain ard1, stronger effect = lower value 0.962 | locus YHR027C, strain rpn1, stronger effect = lower value 0.984 | locus YHR030C, strain SLT2, stronger effect = lower value 0.999 and 0.994 | locus YHR079C, strain IRE1 (second series), stronger effect = lower value 1 | locus YHR079C, strain IRE1, stronger effect = lower value 0.969 | locus YHR094C, strain hxt1, stronger effect = lower value 0.993 | locus YHR129C, strain ARP1, stronger effect = lower value 1 | locus YHR142W, strain chs7, stronger effect = lower value 0.971 | locus YHR200W, strain rpn10, stronger effect = lower value 1 | locus YIL066C, strain RNR3, stronger effect = lower value 0.989 | locus YIL073C, strain SPO22, stronger effect = lower value 1.1 | locus YIL125W, strain kgd1, stronger effect = lower value 0.989 | locus YIR030C, strain dcg1, stronger effect = lower value 0.991 | locus YJL092W, strain hpr5, stronger effect = lower value 0.987 | locus YJL095W, strain BCK1 (second series), stronger effect = lower value 0.984 | locus YJL095W, strain BCK1, stronger effect = lower value 1.01 and 0.978 | locus YJL115W, strain asf1, stronger effect = lower value 0.97 | locus YJL129C, strain trk1, stronger effect = lower value 0.925 | locus YJL134W, strain LCB3, stronger effect = lower value 0.987 | locus YJL154C, strain vps35, stronger effect = lower value 0.985 | locus YJL164C, strain tpk1, stronger effect = lower value 0.987 | locus YJL166W, strain qcr8, stronger effect = lower value 1 | locus YJL168C, strain set2, stronger effect = lower value 0.995 | locus YJL187C, strain SWE1 (second series), stronger effect = lower value 0.966 | locus YJL187C, strain SWE1, stronger effect = lower value 0.997 | locus YJR043C, strain POL32, stronger effect = lower value 1.04 | locus YJR066W, strain TOR1, stronger effect = lower value 0.98
